Compound activity as filed in PubChem.
Pf Dd2 inh – inhibitors of Plasmodium falciparum Dd2 growth; P. falciparum Dd2 growth, SYBR Green, 72 h; stronger effect = lower value; activity change, % at 10 µM; actives 2.3% (n = 94,000); AID 1159554; in the data active = activity change below about -80%
C diff growth – inhibitors of Clostridium difficile growth. AID 1259249. actives 0.25% (n = 86,000). Clostridium difficile clinical isolate growth, OD600, 24 h; stronger effect = lower value. growth activity, negative = inhibition, % at 16 µg/mL (by protocol);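 active = mean growth activity at or below -80% and every replicate also at or below -80%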;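 also: 0% = DMSO wells and -100% = levofloxacin 16 µg/mL wells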
The depositor's hits bear a star; ? = inconclusive; nt = no result shown. This is a sample that favours compounds with a hit; in the whole collection about 2.4% have one here.

SMILES	Pf Dd2 inh	C diff growth
COc1ccccc1S(=O)(=O)N[C@@H]1C=C[C@H](CC(=O)NCc2cc(F)cc(F)c2)O[C@H]1CO	11.7	nt
O=C(C[C@@H]1CC[C@H]2[C@@H](COC[C@@H](O)CN2C(=O)Nc2ccc(Cl)c(Cl)c2)O1)NCc1ccc(F)cc1	2.5	-28.1
Cc1noc(C)c1NC(=O)Nc1ccc2c(c1)C(=O)N([C@@H](C)CO)C[C@@H](C)[C@@H](CN(C)S(=O)(=O)c1c(C)noc1C)O2	25.0	-7.5
C[C@H](CO)N1C[C@H](C)[C@H](CN(C)S(=O)(=O)c2ccc(F)cc2)Oc2c(NC(=O)CCCCCC(=O)Nc3ccccc3N)cccc2C1=O	-83.3*	-8.2
CO[C@@H](CN(C)C(=O)C1CC1)[C@@H](C)CN(C(=O)Nc1ccc(C(F)(F)F)cc1)[C@H](C)CO	-3.4	nt
COc1cccc(-c2cn(CC[C@H]3CC[C@H](NC(C)=O)[C@@H](CO)O3)nn2)c1	-13.8	1.4
O=C(c1ccncc1)N1C[C@@H]2[C@H](c3ccccc31)[C@@H](CO)N2C(=O)c1ccccn1	17.6	-3.4
CO[C@H]1CN(C)C(=O)c2ccc(NS(=O)(=O)c3cccc(F)c3)cc2OC[C@H](C)N(C(=O)Cc2cccnc2)C[C@@H]1C	-25.1	-15.4
C[C@H](CO)N1C[C@H](C)[C@H](CN(C)S(=O)(=O)c2cn(C)cn2)Oc2ccc(NC(=O)Nc3ccccc3)cc2C1=O	5.5	-2.0
CS(=O)(=O)N1CC2(C1)[C@H](c1ccccc1)[C@@H](CO)N2Cc1ccc(F)cc1	-50.8	-1.3
N#C[C@H]1[C@@H](c2ccc(C#Cc3ccc(F)cc3)cc2)[C@H](CO)N1C(=O)C1CCCC1	-71.6	-7.0
CN1CCN(C(=O)C[C@H]2C[C@H]3c4cc(NC(=O)Nc5ccc(C(F)(F)F)cc5)ccc4O[C@H]3[C@H](CO)O2)CC1	-58.4	0.3
C[C@@H]1CCCCO[C@@H](CN(C)C(=O)Nc2ccc3c(c2)OCO3)[C@@H](C)CN([C@@H](C)CO)C(=O)c2cc(NC(=O)Cc3ccccc3)ccc2O1	-83.5*	-0.2
C[C@H](CO)N1C[C@H](C)[C@H](CN(C)S(=O)(=O)c2ccccc2F)OCc2ccccc2-c2c(n(C)c3ccccc23)C1=O	-87.3*	5.4
C[C@@H]1CN([C@@H](C)CO)C(=O)Cc2cc(NC(=O)c3ccncc3)ccc2O[C@@H]1CN(C)Cc1ccc(C(=O)Nc2ccccc2N)cc1	-85.0*	6.9
C[C@@H]1CCCCO[C@H](CN(C)S(=O)(=O)c2ccc(F)cc2)[C@H](C)CN([C@@H](C)CO)C(=O)c2cc(NS(=O)(=O)c3cccs3)ccc2O1	-50.1	22.3
C[C@@H]1CCCCO[C@H](CN(C)Cc2ccc(Cl)c(Cl)c2)[C@@H](C)CN([C@@H](C)CO)C(=O)c2cc(NS(=O)(=O)c3ccc(F)cc3)ccc2O1	-48.4	29.1
COc1ccc(CN(C)C[C@H]2OCCCC[C@@H](C)Oc3ccc(NC(=O)CCCCCC(=O)Nc4ccccc4N)cc3C(=O)N([C@H](C)CO)C[C@@H]2C)cc1	-83.1*	5.4
Cc1ccc(S(=O)(=O)N(C)C[C@@H]2OCCCC[C@@H](C)Oc3ccc(NC(=O)Nc4ccc5c(c4)OCO5)cc3C(=O)N([C@H](C)CO)C[C@@H]2C)cc1	-82.3*	nt
C[C@H](CO)N1C[C@H](C)[C@@H](CN(C)Cc2ccc3c(c2)OCO3)Oc2ccc(NC(=O)Nc3ccc4c(c3)OCO4)cc2CC1=O	-91.2*	7.7
O=C(C[C@H]1CC[C@@H]2[C@H](COC[C@@H](O)CN2CC2CCCC2)O1)NCC1CC1	-39.9	-13.7
CN1c2ccc(Br)cc2[C@H]2[C@H](CCN2S(=O)(=O)c2cccc(F)c2)[C@H]1CO	30.5	4.5
Cc1noc(C)c1NC(=O)N(C)C[C@H]1Oc2ccc(NC(=O)NC3CCCCC3)cc2CC(=O)N([C@H](C)CO)C[C@H]1C	-1.9	-0.9
Cc1nc(N2[C@H](CO)[C@H](c3ccccc3)[C@H]2CNCC2CCCC2)sc1C	-89.7*	26.6
C[C@H](CO)N1C[C@H](C)[C@H](CN(C)CC2CCCCC2)OCCCC[C@H](C)Oc2ccc(NC(=O)Nc3ccc(F)cc3)cc2C1=O	-86.7*	-9.5
SMILES	Pf Dd2 inh	C diff growth
C[C@@H]1CN([C@@H](C)CO)C(=O)c2cccc(NS(C)(=O)=O)c2O[C@@H]1CN(C)C(=O)Nc1ccccc1	-5.9	1.7
CC(C)NC(=O)N(C)C[C@@H]1OCCCC[C@@H](C)Oc2ccc(NS(=O)(=O)c3ccccc3)cc2C(=O)N([C@@H](C)CO)C[C@H]1C	10.7	1.7
C[C@@H]1CCCCO[C@H](CN(C)Cc2ccc(C(F)(F)F)cc2)[C@@H](C)CN([C@@H](C)CO)C(=O)c2cc(NC(=O)CCCN(C)C)ccc2O1	-88.2*	1.1
CO[C@@H]1CN(C)C(=O)c2cc(NC(=O)c3ccc(Oc4ccccc4)cc3)ccc2OC[C@H](C)NC[C@H]1C	-76.0	-4.8
COc1ccc(S(=O)(=O)Nc2ccc3c(c2)C(=O)N([C@H](C)CO)C[C@H](C)[C@@H](CN(C)S(=O)(=O)c2ccc(Cl)cc2)OCCCC[C@H](C)O3)cc1	-63.7	5.4
CCCN(C)C[C@H]1Oc2cc(C#Cc3cccnc3)ccc2S(=O)(=O)N([C@@H](C)CO)C[C@H]1C	-84.4*	-7.6
C[C@@H]1CN([C@@H](C)CO)S(=O)(=O)c2ccc(-c3ccccc3F)cc2O[C@@H]1CN(C)Cc1ccncc1	-5.0	-17.3
COc1ccccc1S(=O)(=O)N(C)C[C@H]1Oc2cc(/C=C/c3ccccc3)ccc2S(=O)(=O)N([C@H](C)CO)C[C@H]1C	-49.6	1.4
C[C@@H]1CCCCO[C@@H](CN(C)CC2CCCCC2)[C@H](C)CN([C@H](C)CO)C(=O)c2cc(NC(=O)CCCCCC(=O)Nc3ccccc3N)ccc2O1	?	1.8
CO[C@@H]1CN(C)C(=O)c2ccc(NS(C)(=O)=O)cc2OC[C@@H](C)N(Cc2cncnc2)C[C@@H]1C	11.9	nt
CO[C@H]1CN(C)C(=O)c2cc(NC(=O)Nc3ccc(Cl)c(Cl)c3)ccc2OC[C@@H](C)NC[C@@H]1C	-55.6	-95.9*
CCCN1C[C@H](C)[C@@H](OC)CN(C)C(=O)c2cc(NC(=O)COC)ccc2OC[C@H]1C	21.2	-8.3
C[C@H](CO)N1C[C@H](C)[C@@H](CN(C)CC2CCCCC2)Oc2ccc(NC(=O)Nc3ccc4c(c3)OCO4)cc2CC1=O	-41.3	0.2
CC(C)NC(=O)N1[C@H](C#N)[C@@H](c2ccccc2-c2ccc(F)cc2)[C@@H]1CO	-38.0	0.7
COc1ccccc1-c1ccc([C@@H]2[C@@H]3CN(S(=O)(=O)c4ccc(-c5ccccc5)cc4)C[C@H]2N3)cc1	-89.2*	5.7
C[C@H](CO)N1C[C@H](C)[C@H](CN(C)Cc2ccncc2)Oc2ccc(NS(=O)(=O)c3ccc(Cl)cc3)cc2CC1=O	-24.4	-2.1
C/C=C/c1ccc2c(c1)[C@H]1[C@H](CCN1C(=O)c1cccc(F)c1)[C@H](CO)N2	-92.8*	13.2
C[C@H]1CN([C@@H](C)CO)C(=O)Cc2cc(NS(=O)(=O)c3cn(C)cn3)ccc2O[C@H]1CN(C)Cc1ccc(Oc2ccccc2)cc1	0.5	-13.2
C[C@@H]1CCCCO[C@@H](CN(C)S(=O)(=O)c2ccc(Cl)cc2)[C@@H](C)CN([C@@H](C)CO)C(=O)c2cc(NS(=O)(=O)c3ccccc3)ccc2O1	-70.2	0.7
CNC[C@@H]1Oc2c(NC(=O)Nc3c(C)noc3C)cccc2C(=O)N([C@H](C)CO)C[C@H]1C	11.2	0.3
Cc1noc(C)c1S(=O)(=O)Nc1ccc2c(c1)C(=O)N([C@H](C)CO)C[C@H](C)[C@@H](CN(C)C(=O)Nc1ccccc1)OCCCC[C@H](C)O2	3.4	-2.5
Cc1ccc(S(=O)(=O)Nc2ccc3c(c2)C(=O)N([C@@H](C)CO)C[C@@H](C)[C@@H](CN(C)C(=O)Nc2ccc4c(c2)OCO4)OCCCC[C@H](C)O3)cc1	?	0.8
CNC[C@H]1Oc2ccc(NC(=O)NC3CCCCC3)cc2CC(=O)N([C@@H](C)CO)C[C@@H]1C	4.5	-0.5
C[C@@H]1CN([C@@H](C)CO)C(=O)Cc2cc(NC(=O)Nc3ccc(F)cc3)ccc2O[C@@H]1CN(C)Cc1ccccc1	-35.7	1.1
COc1ccc(NC(=O)Nc2ccc3c(c2)CC(=O)N([C@@H](C)CO)C[C@H](C)[C@@H](CN(C)C(=O)Nc2ccccc2)O3)cc1	6.9	19.3
